Laboratory results published in publication PMC5540273 (PLoS ONE, 2017).

Experiments:
Details in all cases: concentration: 1 μM, replicates: in singlicate; n = 1
EPHB3 = test system: EPHB3
EPHB4 = test system: EPHB4
EPHB6 = test system: EPHB6
ERBB2 = test system: ERBB2
ERBB3 = test system: ERBB3
ERBB4 = test system: ERBB4
ERK1 = test system: T1, ERK1
T1 construct: gene MAPK3

ERK2 = test system: T2, ERK2
T2 construct: gene MAPK1

ERK3 = test system: T3, ERK3
T3 construct: gene MAPK6

ERK4 = test system: T4, ERK4
T4 construct: gene MAPK4

ERK5 = test system: T5, ERK5
T5 construct: gene MAPK7

ERK8 = test system: T6, ERK8
T6 construct: gene MAPK15

ERN1 = test system: ERN1
FAK = test system: T7, FAK
T7 construct: gene PTK2

FER = test system: FER
FES = test system: FES
FGFR1 = test system: FGFR1
FGFR2 = test system: FGFR2
FGFR3 = test system: FGFR3
FGFR4 = test system: FGFR4
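Also: KINOMEscan kinase panel screen.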

Row | Structure (SMILES) | %Inh (EPHB3) | %Inh (EPHB4) | %Inh (EPHB6) | %Inh (ERBB2) | %Inh (ERBB3) | %Inh (ERBB4) | %Inh (ERK1) | %Inh (ERK2) | %Inh (ERK3) | %Inh (ERK4) | %Inh (ERK5) | %Inh (ERK8) | %Inh (ERN1) | %Inh (FAK) | %Inh (FER) | %Inh (FES) | %Inh (FGFR1) | %Inh (FGFR2) | %Inh (FGFR3) | %Inh (FGFR4)
1 | CC(C)(C)c1ccc(C(=O)Nc2cn3cc(-c4ccccc4)ccc3n2)cc1 | 3% | 0% | 0% | 50% | 0% | 4% | 0% | 0% | 0% | 6% | 0% | 20% | 26% | 0% | 0% | 0% | 0% | 1% | 7% | 0%
2 | O=C(NCc1cccs1)c1cc(C(=O)c2c(Cl)cccc2Cl)c[nH]1 [GW823670] | 0% | 0% | 0% | 0% | 0% | 20% | 0% | 5% | 0% | 0% | 0% | 0% | 0% | 91.3% | 1% | 0% | 0% | 0% | 0% | 0%
3 | COc1cc2ncn(-c3cc(OCc4ccncc4Br)c(C(N)=O)s3)c2cc1OC [GW854278] | 0% | 18% | 3% | 11% | 37% | 0% | 0% | 0% | 0% | 4% | 0% | 0% | 24% | 0% | 2% | 0% | 43% | 16% | 29% | 7%
4 | COc1ccc(-n2cnc3c(N)ncnc32)cc1 [SKF-97236] | 0% | 0% | 1% | 7% | 0% | 1% | 14% | 9% | 0% | 0% | 0% | 40% | 0% | 13% | 13% | 0% | 27% | 0% | 0% | 18%
5 | COc1ccc(CNC(=O)NC2CCN(c3ccnc(Nc4ccc(F)cc4)n3)C2)cc1 (stereo not drawn) [GSK1379706] | 6% | 16% | 30% | 41% | 47% | 2% | 6% | 14% | 14% | 0% | 0% | 0% | 0% | 4% | 25% | 0% | 0% | 15% | 22% | 15%
6 | CCCNC(=O)Nc1ccc(Oc2ncnc3ccn(C)c23)cc1 | 0% | 0% | 5% | 33% | 1% | 4% | 0% | 0% | 2% | 0% | 3% | 0% | 35% | 3% | 0% | 0% | 8% | 0% | 0% | 0%
7 | COc1cc(Nc2nccc(N3CCC(NC(=O)C4COc5ccccc5O4)C3)n2)cc(OC)c1OC (stereo not drawn) [GSK1379761] | 0% | 7% | 93.9% | 50% | 37% | 30% | 0% | 0% | 5% | 15% | 0% | 0% | 2% | 0% | 17% | 0% | 3% | 30% | 9% | 0%
8 | COc1ccc(-c2cc3c(C)nc(N)nc3n([C@H]3CC[C@H](O)CC3)c2=O)cn1 | 0% | 0% | 4% | 0% | 0% | 0% | 0% | 0% | 0% | 5% | 0% | 0% | 0% | 0% | 0% | 0% | 0% | 0% | 0% | 0%
9 | COc1cccc(C2=C(N(C)c3ccccc3)C(=O)NC2=O)c1 [SB-334865] | 3% | 0% | 11% | 41% | 0% | 0% | 7% | 0% | 0% | 46% | 0% | 0% | 0% | 0% | 0% | 0% | 0% | 0% | 3% | 19%
10 | CCc1ccc(-c2ccc3c(c2)-c2nn(C)cc2S(=O)(=O)N3C)cc1 | 0% | 0% | 12% | 2% | 24% | 0% | 3% | 0% | 0% | 0% | 5% | 36% | 0% | 5% | 6% | 0% | 16% | 0% | 0% | 0%
11 | CCC(=O)c1c(-c2ccccc2)c2cc(Cl)ccc2c(=O)n1Cc1cc(S(C)(=O)=O)n(CC(N)=O)n1 | 0% | 0% | 15% | 39% | 0% | 0% | 0% | 0% | 0% | 0% | 0% | 0% | 0% | 0% | 0% | 0% | 6% | 9% | 2% | 0%
12 | COc1cc2ncn(-c3cc(OCc4ccncc4)c(C(N)=O)s3)c2cc1OC [GSK336313] | 0% | 10% | 22% | 0% | 0% | 22% | 0% | 0% | 28% | 46% | 0% | 0% | 23% | 0% | 24% | 0% | 0% | 0% | 7% | 2%
13 | CCn1c(-c2nonc2N)nc2ccccc21 [SB-693162/GW549034] | 0% | 0% | 45% | 0% | 4% | 0% | 0% | 10% | 0% | 0% | 0% | 1% | 26% | 8% | 0% | 0% | 0% | 7% | 14% | 0%
14 | Cc1c(Cn2c(C)nn3c(=O)cc(N4CCO[C@H](C)C4)nc23)cccc1C(F)(F)F [GSK2373690] | 10% | 0% | 0% | 7% | 0% | 32% | 17% | 14% | 10% | 2% | 0% | 0% | 10% | 0% | 20% | 0% | 5% | 1% | 18% | 3%
15 | Fc1cccc(CSc2nnc(-c3ccc4c(c3)CCO4)o2)c1 | 0% | 0% | 14% | 59% | 8% | 0% | 5% | 30% | 21% | 0% | 0% | 3% | 14% | 0% | 0% | 0% | 0% | 0% | 0% | 6%
